HSF1 inhib: HSF1 inhibition; 300,000 compounds, 0.77% hits; activity change, negative = inhibition, % at 7.5 µM (by protocol); NIH3T3-HGL HSE-luciferase, MG132-induced, luminescence 8 h; stronger effect = lower value;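 active = more than half of replicate wells show activity change below -50%, luminescence cut by over half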;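 note: luciferase reports HSF-1 transcriptional activity via heat shock element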
esBAF inh: blocks esBAF chromatin remodeling in mouse ES cells | 350,000 compounds, 2% hits | reporter increase, % at 12.5 µM | Bmi1-luciferase knock-in reporter, 24 h; 100% = twice the neutral-well signal; in the data active = activation above about 40%;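 note: a rise in the Bmi1 reporter signal indicates esBAF inhibition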
HSF1 activator: increases HSF-1 driven luciferase reporter signal; activation, % at 9 µM; 300,000 compounds, 1.7% hits; NIH3T3-HGL HSF-1 luciferase reporter, MG132, 8 h; 100% = twice DMSO control signal;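 active = mean replicate activation of at least 50% with a set share of replicates each reaching 50%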
Vif inh: inhibitors of HIV Vif | inhibition, % at 7.49 µM | 340,000 compounds, 0.35% hits | AID 602346 | HEK293T cells, Vif self-association by quenched fluorescence, imaging, 24 h; in the data active = inhibition above about 50%, passing the limit was not always enough
Hits are given with their value; i = inactive; ? = inconclusive; nt = no result shown. Compounds with a hit are over-represented: about 3.4% of the library has one in this group of screens.

SMILES	HSF1 inhib	esBAF inh	HSF1 activator	Vif inh
CC(=Nc1cccc(C)c1)c1sc2ccccc2c1O	i	52	i	nt
Cc1ccc2nc(SCC(=O)c3ccccc3)nc(=O)n2c1	i	67.9	i	i
C[C@H](CO)N1C[C@H](C)[C@@H](CN(C)C(=O)c2ccccc2F)Oc2ncc(-c3cncnc3)cc2C1=O	nt	i	nt	nt
CCOC(=O)N/N=C\c1ccccc1OC/C=C/c1ccccc1	i	46	55	i
COc1ccc(CNC(=O)Nc2cccc(Cl)c2)cc1	nt	nt	nt	i
COC(=O)c1ccc(-c2ccc(/C=N/N3C(=O)C4C5C=CC(CC5)C4C3=O)o2)cc1 (configuration not stated)	i	60	i	i
Fc1ccc2cc(-c3ccccc3)ncc2c1	nt	61	nt	i
c1ccc2nc(-c3nccs3)ccc2c1	i	nt	i	i
Oc1cc(-c2ccccc2)c2ccccc2c1	i	nt	157	i
Cc1nn(-c2ccc(N3CCCCC3)nn2)c(C)c1CCC(=O)Nc1ccc(F)c(F)c1	i	55.0	i	i
Cc1ccc2nc(SCC(=O)N3CCCC3)nc(=O)n2c1	i	i	i	i
C[C@H](CO)N1C[C@H](C)[C@H](CN(C)S(=O)(=O)c2ccc(F)cc2)OCCCC[C@H](C)Oc2ccc(NS(=O)(=O)c3ccccc3)cc2C1=O	nt	i	nt	nt
O=C(NCc1ccccc1)c1c(Cl)nc(Cl)c(Cl)c1Cl	i	nt	64.9	i
COc1ccccc1NC(=O)N[C@@H]1CC[C@@H](CC(=O)N2CCC(Cc3ccccc3)CC2)O[C@@H]1CO	nt	i	nt	nt
Cc1nn(-c2ccc(N3CCOCC3)nn2)c(C)c1CCC(=O)Nc1ccccc1	i	i	i	i
COC(=O)c1ccc(CNCC(O)COc2ccc(-c3ccccc3)cc2)cc1 (configuration not stated)	i	i	i	i
CC(=O)c1sc(NC(=O)c2cc(=O)c3ccccc3o2)nc1C	i	i	i	i
O=C(CNC(=O)c1ccc2ccccc2c1)NC1CCCCC1	nt	i	nt	i
O=C(c1ccccc1)c1ccc(N2CCOCC2)c(F)c1	i	58	i	i
CN(C)CCCNC(=O)C[C@H]1CC[C@@H]2[C@H](COc3ccc(NC(=O)c4ccccc4F)cc3C(=O)N2C)O1	nt	i	nt	nt
Cc1noc(NS(=O)(=O)c2ccc(N3Cc4ccccc4C3=O)cc2)c1C	-85	i	i	i
O=C(C1CC1)N1CC[C@H]2[C@H](CO)Nc3ccc(-c4cccc(F)c4)cc3[C@H]21	nt	i	nt	nt
Cc1nn(-c2ccccc2)c(C)c1/C=N/NC(=O)CSc1nnc(SCc2ccccc2Cl)s1	i	nt	68.3	i
C#CCSc1nnc(-c2ccc(OC)cc2)o1	i	42.8	66.2	nt
COc1ccccc1S(=O)(=O)N1C[C@H](O)COC[C@@H]2O[C@@H](CC(=O)O)CC[C@H]21	nt	i	nt	nt
SMILES	HSF1 inhib	esBAF inh	HSF1 activator	Vif inh
COc1cc(C(=O)Nc2sc3c(c2C(=O)O)CCC(C)C3)cc(OC)c1OC (configuration not stated)	i	i	i	122.3
COc1ccc(CC(=O)Nc2ccc(-c3cn4ccc(C)cc4n3)cc2)cc1	i	58	?	i
Cc1ccc(NC(=O)CCc2c(C)nn(-c3ccc(N4CCCCC4)nn3)c2C)cc1	i	i	i	i
COCC(=O)Nc1ccc2c(c1)C(=O)N(C)C[C@@H](OC)[C@@H](C)CN(CC1CC1)[C@@H](C)CO2	nt	i	nt	nt
CN(C)c1cccc(-c2csc(N3CCC(C(N)=O)CC3)n2)c1	nt	60.3	nt	i
CCOc1cc(/C=N/NC(=O)CN(CCc2ccccc2)S(=O)(=O)c2ccc(NC(C)=O)cc2)ccc1O	-88.6	nt	i	i
O=C(NCc1ccco1)c1ccc(C(F)(F)F)cc1	i	nt	i	i
C[C@@H]1CN([C@@H](C)CO)C(=O)c2cc(NS(=O)(=O)c3ccc(F)cc3)ccc2O[C@@H](C)CCCCO[C@H]1CN(C)CC1CC1	nt	i	nt	nt
C[C@H](CO)N1C[C@H](C)[C@H](CN(C)Cc2ccc(C(=O)Nc3ccccc3N)cc2)Oc2c(NC(=O)c3nc4ccccc4s3)cccc2C1=O	nt	i	nt	nt
O=C(NC1CCCCCCC1)c1cccc(Cl)c1	i	60	i	i
C[C@H]1CN([C@@H](C)CO)C(=O)c2cccc(NC(=O)c3ccncc3)c2O[C@@H]1CN(C)C(=O)Nc1ccc(C(F)(F)F)cc1	nt	i	nt	nt
CN(C(=O)COC(=O)c1ccc([N+](=O)[O-])cc1Cl)C1CCCCC1	i	i	i	i
COc1ccc(NC(=O)c2ccc(OCC3CCCO3)cc2)cc1OC (configuration not stated)	nt	51	nt	i
Cc1ccc(F)cc1NC(=O)c1ccc(OCC2CCCO2)cc1 (configuration not stated)	nt	47	nt	i
CCOC(=O)c1c(SCC(=O)Nc2nccs2)nc(C)c(C)c1C	i	50	i	i
Cc1cccc2sc(NC(=O)c3ccc(OCC4CCCO4)cc3)nc12 (configuration not stated)	i	59	i	i
CCC(=O)N[C@H]1C=C[C@@H](CC(=O)NCCN2CCCCC2)O[C@H]1CO	nt	i	nt	nt

Screening results as filed in PubChem BioAssay.
